# Source: PubChem BioAssay (Tox21)
# A number with no mark means an inactive call. Records with an inconclusive call do not appear. A call without a number means that no potency is given here. Activity calls are given as the source filed them. Unless noted, calls follow the shape of the dose curve; as a rule, active = well fitted curve in the direction sought with a large enough effect in the repeat runs; inconclusive = weak or mixed curves; inactive = no such curve, though single readings can be large; an effect the other way counts as inactive or inconclusive.
# Columns and labels:
# [1] = qHTS assay to identify small molecule agonists of the estrogen receptor alpha (ER-alpha) signaling pathway in the presence of an antagonist - cell viability counter screen (AID 1259386);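 also: series mostly up to about 92 µM; cells exposed to compounds for 22 h at 37 °C before the viability read; nearly all actives have a fitted effect of over 30% in size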
# Procedure, shortened: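 VM7Luc4E2, stripped-serum pre-culture 5 d; 24hr plating; +ICI-182,780 10.0nM final; cpds 15 conc, 22hr, 37C/5% CO2; CellTiter-Fluor added at 21hr, fluorescence 1hr later.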
# [2] = biological target: Progesterone receptor (Homo sapiens) (UniProt P06401); assay: qHTS assay to identify small molecule antagonists of the progesterone receptor (PR) signaling pathway (AID 1346795; active = well fitted inhibition curve with a large enough effect in the signal ratio in the repeat runs, not every such curve was filed as active; the % refers to the signal ratio; also: potency is read from the fitted curve at half-maximal effect)
# Chain of Progesterone receptor (Homo sapiens) (P06401 whole entry, looked up): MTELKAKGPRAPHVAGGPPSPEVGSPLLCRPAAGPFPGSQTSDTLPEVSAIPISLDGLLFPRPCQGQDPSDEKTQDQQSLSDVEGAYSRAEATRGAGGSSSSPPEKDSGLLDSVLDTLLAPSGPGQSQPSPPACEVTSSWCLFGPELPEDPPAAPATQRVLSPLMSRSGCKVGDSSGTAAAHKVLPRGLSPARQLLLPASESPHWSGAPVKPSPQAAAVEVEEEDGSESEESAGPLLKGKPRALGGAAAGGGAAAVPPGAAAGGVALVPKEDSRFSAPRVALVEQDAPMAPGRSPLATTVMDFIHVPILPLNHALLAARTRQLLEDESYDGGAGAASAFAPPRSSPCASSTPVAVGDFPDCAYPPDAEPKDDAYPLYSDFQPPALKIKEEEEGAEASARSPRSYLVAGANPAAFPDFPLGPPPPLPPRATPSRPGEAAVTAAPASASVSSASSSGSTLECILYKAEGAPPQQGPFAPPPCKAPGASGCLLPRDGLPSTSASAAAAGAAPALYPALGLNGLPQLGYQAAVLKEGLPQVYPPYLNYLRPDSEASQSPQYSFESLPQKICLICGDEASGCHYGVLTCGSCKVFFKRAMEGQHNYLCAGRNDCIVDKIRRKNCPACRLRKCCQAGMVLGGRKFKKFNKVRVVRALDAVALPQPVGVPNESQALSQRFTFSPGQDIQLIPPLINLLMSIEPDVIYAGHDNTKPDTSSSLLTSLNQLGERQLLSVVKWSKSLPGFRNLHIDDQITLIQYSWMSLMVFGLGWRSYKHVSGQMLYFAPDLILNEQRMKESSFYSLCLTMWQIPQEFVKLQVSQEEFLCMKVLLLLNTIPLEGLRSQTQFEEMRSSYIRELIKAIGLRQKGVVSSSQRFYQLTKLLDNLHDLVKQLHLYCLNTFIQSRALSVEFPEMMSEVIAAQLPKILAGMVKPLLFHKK
# Procedure, shortened: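 PR-UAS-bla HEK293T cells with beta-lactamase reporter under UAS control, in 2% charcoal-stripped FBS, treated with compounds plus 1 nM promegestone (R5020, final) for 16 hr at 37C. Read-out: FRET beta-lactamase substrate fluorescence after 2 hr at room temperature.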
# [3] = qHTS assay to identify small molecule antagonists of the TGF-beta/Smad signaling pathway - cell viability counter screen (AID 1346824); also: nearly all actives have a fitted effect of over 50% in size
# Procedure, shortened: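 SBE-bla HEK 293T cells were plated overnight at 37 C, then given compounds in DMSO plus TGF-beta1 (added as 0.25 ng/mL solution) for 5 hr. After the bla read, CellTiter-Glo was added to the same wells and luminescence read after 30 min at room temperature.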
# [4] = qHTS assay to identify small molecule agonists of the TGF-beta/Smad signaling pathway - cell viability counter screen (AID 1346829); also: top concentration of the series differs between compounds; nearly all actives have a fitted effect of over 45% in size
# Procedure, shortened: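 CellTiter-Glo luminescence readout; SBE-bla HEK 293T cells, overnight plating, compound 5 hr at 37 C/5% CO2, then bla substrate 2 hr RT, then CellTiter-Glo 30 min RT.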
# [5] = qHTS assay to identify small molecule agonists of the TGF-beta/Smad signaling pathway (AID 1346859; active = well fitted activation curve with a large enough effect in the signal ratio in the repeat runs, not every such curve was filed as active; the % refers to the signal ratio; also: series mostly up to about 77 µM)
# Procedure, shortened: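 SBE-bla HEK293T cells plated overnight, then compound exposure for 5 h at 37 C. Beta-lactamase reporter read with LiveBLAzer B/G FRET substrate after 2 h at room temperature, fluorescence at 405 nm excitation, 460/530 nm emission.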
# [6] = Caspase-3/7 induction in HepG2 cells by small molecules, qHTS assay (AID 1346978); also: nearly all actives have a fitted effect of over 15% in size
# Procedure, shortened: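 Wild-type HepG2 cells (2,000/well) were settled 5 h at 37 C, 5% CO2, then exposed to compounds in DMSO for 17 h. Caspase-3/7 activity was read by luminescence 30 min after adding Caspase-Glo 3/7 reagent at room temperature.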
# [7] = Caspase-3/7 induction in CHO-K1 cells by small molecules, qHTS cell viability counter screen (AID 1346979); also: nearly all actives have a fitted effect of over 35% in size; also: potency is read from the fitted curve at half-maximal effect
# Procedure, shortened: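 Wild-type CHO-K1 cells (1,500/well) treated with compound after 5 h plating; after 16 h at 37C, viability read as CellTiter-Fluor fluorescence following 1 h reagent incubation, in the same wells as the caspase read.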
# [8] = Caspase-3/7 induction in CHO-K1 cells by small molecules, qHTS assay (AID 1346980); also: nearly all actives have a fitted effect of over 15% in size
# Procedure, shortened: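 Wild-type cells were seeded at 1,500 per well and settled 5 hr at 37 C, 5% CO2, then exposed to DMSO-dissolved compounds for 17 hr. Caspase-Glo 3/7 reagent was added, and luminescence was read after 30min at room temperature.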
# [9] = biological target: Nuclear receptor subfamily 1 group I member 2 (Homo sapiens) (UniProt O75469); assay: Human pregnane X receptor (PXR) small molecule agonists, qHTS assay (AID 1346982); also: nearly all actives have a fitted effect of over 35% in size; also: potency is read from the fitted curve at half-maximal effect
# Chain of Nuclear receptor subfamily 1 group I member 2 (Homo sapiens) (O75469 whole entry, looked up): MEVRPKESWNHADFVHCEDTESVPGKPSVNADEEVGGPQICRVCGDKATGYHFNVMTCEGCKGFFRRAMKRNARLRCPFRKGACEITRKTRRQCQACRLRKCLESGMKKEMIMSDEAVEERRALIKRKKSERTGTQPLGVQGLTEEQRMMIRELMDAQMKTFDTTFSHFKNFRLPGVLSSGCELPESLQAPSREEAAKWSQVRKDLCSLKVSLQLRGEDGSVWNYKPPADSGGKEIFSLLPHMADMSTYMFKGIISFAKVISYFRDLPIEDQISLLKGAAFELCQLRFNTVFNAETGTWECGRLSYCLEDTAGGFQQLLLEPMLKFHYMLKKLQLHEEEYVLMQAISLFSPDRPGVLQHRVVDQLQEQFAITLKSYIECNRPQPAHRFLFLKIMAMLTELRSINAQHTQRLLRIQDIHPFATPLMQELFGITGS
# Procedure, shortened: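 Luciferase signal from ONE-Glo (30 min, room temperature) measured activation of hPXR-driven CYP3A4 reporter expression in PXR-Luc HepG2 cells treated with compounds for 24 hr at 37 C.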
# [10] = biological target: Acetylcholinesterase (Homo sapiens) (UniProt P22303); assay: Acetylcholinesterase (AChE) small molecule antagonists: colormetric cell-based qHTS assay (AID 1347395; calls by dose curve; also: nearly all actives have a fitted effect of over 30% in size; also: potency is read from the fitted curve at half-maximal effect)
# Chain of Acetylcholinesterase (Homo sapiens) (P22303 whole entry, looked up): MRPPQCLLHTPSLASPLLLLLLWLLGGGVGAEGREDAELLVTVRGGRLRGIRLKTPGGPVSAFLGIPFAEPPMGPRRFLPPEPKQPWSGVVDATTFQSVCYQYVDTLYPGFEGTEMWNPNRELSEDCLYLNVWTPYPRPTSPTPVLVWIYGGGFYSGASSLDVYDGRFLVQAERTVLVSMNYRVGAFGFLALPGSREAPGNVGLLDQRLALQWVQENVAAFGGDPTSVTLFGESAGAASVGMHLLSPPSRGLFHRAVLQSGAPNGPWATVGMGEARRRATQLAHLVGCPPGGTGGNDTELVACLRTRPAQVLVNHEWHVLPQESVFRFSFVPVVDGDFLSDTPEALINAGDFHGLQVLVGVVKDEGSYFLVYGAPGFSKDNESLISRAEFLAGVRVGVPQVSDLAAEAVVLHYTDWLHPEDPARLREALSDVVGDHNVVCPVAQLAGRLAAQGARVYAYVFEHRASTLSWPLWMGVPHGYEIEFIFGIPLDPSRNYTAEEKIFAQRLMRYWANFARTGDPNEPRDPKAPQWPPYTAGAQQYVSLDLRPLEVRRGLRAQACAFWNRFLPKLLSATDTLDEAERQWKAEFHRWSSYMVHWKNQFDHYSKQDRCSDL
# Procedure, shortened: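 SH-SY5Y cells attached overnight, exposed to compound 30 min at 37 C, then given DTNB/acetylthiocholine; after 90 min at 37 C, colorimetric thiocholine read gives cellular AChE activity.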
# [11] = biological target: Acetylcholinesterase (Homo sapiens) (UniProt P22303); assay: Acetylcholinesterase (AChE) small molecule antagonists: enzyme-based qHTS assay (AID 1347397; calls by dose curve; also: nearly all actives have a fitted effect of over 55% in size; also: potency is read from the fitted curve at half-maximal effect); details: Potency: AChE enzyme activity inhibition
# Procedure, shortened: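 Human recombinant acetylcholinesterase; substrate acetylthiocholine; thiocholine quantified with DTNB (colorimetric). Compound preincubation 30 min RT; reaction 10 min RT.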
# [12] = Caspase-3/7 induction in HepG2 cells by small molecules, qHTS cell viability counter screen (AID 1346981); also: series mostly up to about 92 µM; nearly all actives have a fitted effect of over 30% in size
# Procedure, shortened: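 HepG2, WT, 2,000 cells/well; 5 hr pre-incubation 37 C/5% CO2; compound pin-transferred from DMSO; 16 hr exposure; CellTiter-Fluor, 1 hr; fluorescence read.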
# [13] = qHTS assay to identify small molecule antagonists of the progesterone receptor (PR) signaling pathway - cell viability counter screen (AID 1346798); also: series mostly up to about 92 µM; nearly all actives have a fitted effect of over 50% in size
# Procedure, shortened: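 PR-UAS-bla HEK293T cells, 3,000/well in 2% charcoal-stripped FBS medium, dosed with compounds plus R5020 agonist and incubated 16 h at 37C. Viability then measured in the same wells by CellTiter-Glo luminescence after 30 min at RT.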
# [14] = qHTS assay to identify small molecule agonists of the progesterone receptor (PR) signaling pathway - cell viability counter screen (AID 1346799; calls by dose curve; also: nearly all actives have a fitted effect of over 45% in size)
# Procedure, shortened: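 Counter screen in the PR-UAS-bla HEK293T wells (2% charcoal-stripped FBS, 16 h compound exposure at 37 C) after the bla read. CellTiter-Glo added, 30 min at room temperature, luminescence read as cell viability.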
# [15] = biological target: Thyrotropin-releasing hormone receptor (Homo sapiens) (UniProt P34981); assay: qHTS assay to identify small molecule agonists of the thyrotropin-releasing hormone receptor (TRHR) signaling pathway (AID 1346891; calls by dose curve; also: series mostly up to about 58 µM)
# Chain of Thyrotropin-releasing hormone receptor (Homo sapiens) (P34981 whole entry, looked up): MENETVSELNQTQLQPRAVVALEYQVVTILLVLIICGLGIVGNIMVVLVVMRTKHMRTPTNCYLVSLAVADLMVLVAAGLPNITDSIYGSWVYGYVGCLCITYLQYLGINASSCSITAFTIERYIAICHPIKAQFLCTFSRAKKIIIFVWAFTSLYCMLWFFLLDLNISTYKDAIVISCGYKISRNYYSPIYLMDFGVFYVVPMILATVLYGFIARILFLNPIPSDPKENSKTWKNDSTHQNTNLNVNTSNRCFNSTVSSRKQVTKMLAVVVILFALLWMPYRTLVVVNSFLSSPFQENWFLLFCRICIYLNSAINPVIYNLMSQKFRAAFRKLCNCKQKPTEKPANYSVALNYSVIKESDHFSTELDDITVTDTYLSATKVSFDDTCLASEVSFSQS
# Procedure, shortened: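 HEK293 cells expressing TRHR plated 18 h at 37 C/5% CO2, calcium dye-loaded 2 h at 37 C, then compound added (agonist mode); kinetic calcium fluorescence read 3 min at 1 s intervals; 15 concentrations in triplicate.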
# [16] = Human pregnane X receptor (PXR) small molecule agonists, qHTS cell viability counter screen (AID 1346977); also: nearly all actives have a fitted effect of over 50% in size; also: potency is read from the fitted curve at half-maximal effect
# Procedure, shortened: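 PXR-Luc HepG2 cells (2,000/well, 5% charcoal-stripped FBS) preincubated 5 hr, then exposed to compounds 24 hr at 37 C. Viability read in the same wells by CellTiter-Fluor fluorescence, reagent added at 23 hr, 1 hr incubation.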
# [17] = biological target: Thyrotropin-releasing hormone receptor (Homo sapiens) (UniProt P34981); assay: qHTS assay to identify small molecule antagonists of the thyrotropin-releasing hormone receptor (TRHR) signaling pathway (AID 1346877; active = well fitted inhibition curve with a large enough effect in the repeat runs, not every such curve was filed as active; also: series mostly up to about 51 µM)
# Procedure, shortened: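 Intracellular calcium fluorescence, read kinetically every second over 3 min, reports TRH-evoked signalling in HEK293 cells carrying TRHR. Test compounds were added 5 min ahead of a 1 nM TRH challenge.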
# [18] = biological target: Progesterone receptor (Homo sapiens) (UniProt P06401); assay: qHTS assay to identify small molecule agonists of the progesterone receptor (PR) signaling pathway (AID 1346784; calls by dose curve; also: nearly all actives have a fitted effect of over 30% in size)
# Procedure, shortened: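 PR-UAS-bla HEK 293T cells (beta-lactamase reporter under UAS) in 2% charcoal-stripped FBS, dosed with 23 nL compound after 6 hr, incubated 16hr at 37C. LiveBLAzer B/G FRET substrate added, fluorescence read after 2 hours.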
structure (smiles),measurement,setting,value
CC(c1ccc(O)cc1)(c1ccc(O)cc1)c1ccc(O)cc1,Potency,[1],inactive
same,Potency,[2],19.3 µM (active)
same,Potency,[3],inactive
same,Potency,[4],inactive
same,outcome,[5],inactive
same,Potency,[6],inactive
same,Potency,[7],68.6 µM (active)
same,Potency,[8],inactive
same,Potency,[9],68.6 µM (active)
same,Potency,[10],inactive
same,Potency,[11],inactive
COP(=S)(OC)Oc1cc(Cl)c(I)cc1Cl,Potency,[1],inactive
same,Potency,[2],21.7 µM (active)
same,Potency,[3],inactive
same,Potency,[4],inactive
same,outcome,[5],inactive
same,Potency,[6],inactive
same,Potency,[7],inactive
same,Potency,[8],inactive
same,Potency,[12],inactive
same,Potency,[9],inactive
same,Potency,[10],inactive
same,Potency,[11],inactive
Nc1nc(N)nc(N)n1,Potency,[1],inactive
same,Potency,[13],inactive
same,Potency,[14],inactive
same,Potency,[3],inactive
same,Potency,[4],inactive
same,outcome,[5],inactive
same,Potency,[15],inactive
same,Potency,[16],inactive
same,Potency,[6],inactive
same,Potency,[7],inactive
same,Potency,[8],inactive
same,Potency,[12],inactive
same,Potency,[9],inactive
same,Potency,[10],inactive
same,Potency,[11],inactive
CO[C@@H]1[C@H](OC(=O)NC(=O)CCl)CC[C@]2(CO2)[C@H]1[C@@]1(C)O[C@@H]1CC=C(C)C,"activity change, negative = cytotoxicity",[1],-1.81% [at 19 µM]
same,"activity change, negative = inhibition",[2],6.82% [at 18.9 µM]
same,"activity change, negative = cytotoxicity",[13],-12.2% [at 18.9 µM]
same,"activity change, negative = cytotoxicity",[14],-29% [at 19 µM]
same,"viability change, negative = cytotoxic",[3],3.4% [at 15.8 µM]
same,"activity change, negative = cytotoxicity",[4],8.28% [at 15.8 µM]
same,activation,[5],3.24% [at 15.8 µM]
same,"activity, negative = inhibition",[17],4.68% [at 10.5 µM]
same,activation,[15],-0.27% [at 11.8 µM]
same,"activity change, negative = cytotoxicity",[16],1.62% [at 19 µM]
same,caspase activation,[6],1.54% [at 19 µM]
same,caspase-3/7 activation,[8],1.61% [at 19 µM]
same,"activity change, negative = cytotoxicity",[12],-0.84% [at 19 µM]
same,Potency,[9],10.6 µM (active)
same,"activity, negative = inhibition",[10],2.96% [at 23.6 µM]
same,"activity change, negative = inhibition",[11],0.618% [at 23.6 µM]
O=C(O)C(F)(F)C(F)(F)C(F)(F)C(F)(F)C(F)(F)C(F)(F)C(F)(F)C(F)(F)C(F)(F)C(F)(F)F,Potency,[1],inactive
same,Potency,[13],inactive
same,Potency,[3],inactive
same,Potency,[4],inactive
same,outcome,[5],inactive
same,Potency,[17],inactive
same,Potency,[15],inactive
same,Potency,[16],inactive
same,Potency,[6],inactive
same,Potency,[7],inactive
same,Potency,[8],inactive
same,Potency,[12],inactive
same,Potency,[9],inactive
same,Potency,[10],inactive
same,Potency,[11],inactive
CC1CC(CC2CCC(N)C(C)C2)CCC1N (stereo not given),Potency,[18],inactive
same,Potency,[2],inactive
same,Potency,[3],inactive
same,Potency,[4],inactive
same,outcome,[5],inactive
same,Potency,[15],inactive
same,Potency,[6],inactive
same,Potency,[7],inactive
same,Potency,[8],inactive
same,Potency,[12],inactive
same,Potency,[9],inactive
same,Potency,[10],inactive
same,Potency,[11],inactive
C=CC[C@]1(O)CC[C@H]2[C@@H]3CCC4=CC(=O)CCC4=C3C=C[C@@]21C,Potency,[13],inactive
same,Potency,[3],inactive
same,Potency,[4],inactive
same,Potency,[17],inactive
same,Potency,[15],inactive
same,Potency,[16],inactive
same,Potency,[6],inactive
same,Potency,[7],7.5 µM (active)
same,Potency,[8],inactive
same,Potency,[12],inactive
same,Potency,[9],inactive
same,Potency,[10],inactive
same,Potency,[11],inactive
O=C(Nc1ccccc1)Nc1ccnc(Cl)c1,Potency,[4],inactive
same,outcome,[5],inactive
same,Potency,[16],43.3 µM (active)
same,Potency,[6],inactive
same,Potency,[7],48.6 µM (active)
same,Potency,[8],inactive
same,Potency,[9],30.6 µM (active)
same,Potency,[10],inactive
same,Potency,[11],inactive
CCOP(=S)(OCC)SCn1nnc2ccccc2c1=O,Potency,[2],27.3 µM (active)
same,Potency,[3],inactive
same,Potency,[4],inactive
same,outcome,[5],inactive
same,Potency,[15],inactive
same,Potency,[6],inactive
same,Potency,[7],68.6 µM (active)
same,Potency,[8],inactive
same,Potency,[9],6.86 µM (active)
same,Potency,[10],12.6 µM (active)
same,Potency,[11],35.6 µM (active)
